Most compounds without a hit are left out; they make up all but 3.8% or so of the library.
proKLK7 act: proKLK7 zymogen activators, primary screen, biochemical, fluorescence intensity | Kallikrein-7 (Homo sapiens), P49862 | purified proKLK7, EDANS-DABCYL substrate fluorescence; 100% is mature enzyme control, 0% vehicle | activation, % at 7 µM | 0.9% of 370,000 active;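 active = activation above the mean of all tested compounds plus 3 SD, computed per campaign excluding outliers beyond control limits, cut at about 13% in these data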
FGF22 binding: binders of human FGF22 protein, primary screen, FGF22 synaptogenesis inhibitor project, biophysical, thermal shift, single point; AID 651658, 2012; recombinant FGF22 thermal shift, SYPRO orange fluorescence; percent of sucrose octasulfate shift, DMSO zero; Fibroblast growth factor 22 (Homo sapiens), Q9HCT0; 1.5% of 340,000 active; activity (Tm shift, normalised), % at 9.99 µM;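 active = mean Tm shift, scaled 0 neutral to 100 positive control, at about 1.3% or above, every replicate too, limit read from the data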
rRNA inh HTS: reduced GFP signal of wild-type E. coli, primary screen, bacterial rRNA inhibitor project, GFP/RFP fluorescence, OD600, single point | E. coli WT GFP vs humanized-ribosome RFP mutants, 24 h; active compounds read low; DMSO median 0, no signal -100 | GFP signal change (wild-type ribosome), % (concentration not given with the values) | 1.6% of 350,000 active;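 active = significant combined selectivity score with lowered wild-type GFP, culture density cut under 30%, mutant RFP and density less affected; inactive = any of these conditions unmet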
ADAM10 inh: human ADAM10 inhibitors, primary screen, biochemical, QFRET, HTS; Disintegrin and metalloproteinase domain-containing protein 10 (Homo sapiens), O14672; recombinant ADAM10, EDANS/DABCYL FRET peptide cleavage, 3 h; inhibition, % at 7 µM; 0.62% of 370,000 active; AID 720582, 2013;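 active = inhibition above a per-campaign cutoff equal to the mean of compounds falling between control-based bounds plus 3 SD, cut at about 20% in these data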;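 note: 0% = DMSO wells while the 100% control is not disclosed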
Target sequence (O14672 214-748 limits assumed): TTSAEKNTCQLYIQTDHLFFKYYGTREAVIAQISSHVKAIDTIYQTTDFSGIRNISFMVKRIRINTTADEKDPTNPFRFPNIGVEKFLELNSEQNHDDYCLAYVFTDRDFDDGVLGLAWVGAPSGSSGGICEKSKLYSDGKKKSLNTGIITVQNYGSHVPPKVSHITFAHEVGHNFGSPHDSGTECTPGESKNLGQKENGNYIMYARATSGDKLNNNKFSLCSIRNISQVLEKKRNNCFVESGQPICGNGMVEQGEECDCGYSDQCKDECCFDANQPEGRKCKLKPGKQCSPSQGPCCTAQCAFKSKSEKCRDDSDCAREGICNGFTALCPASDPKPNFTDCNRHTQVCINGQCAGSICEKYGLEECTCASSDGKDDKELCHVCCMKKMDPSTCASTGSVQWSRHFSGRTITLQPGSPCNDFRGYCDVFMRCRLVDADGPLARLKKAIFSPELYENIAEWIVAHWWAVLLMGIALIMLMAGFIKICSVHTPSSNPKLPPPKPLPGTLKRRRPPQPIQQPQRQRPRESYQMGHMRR
ADAM17 inh: ADAM17 inhibitors, primary screen, biochemical, QFRET; Disintegrin and metalloproteinase domain-containing protein 17 (Homo sapiens), P78536; recombinant ADAM17, EDANS/DABCYL FRET peptide cleavage; inhibition, % at 6.95 µM; 0.83% of 370,000 active; AID 720648, 2013;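 active = inhibition above the mean of compounds lying between control limits plus 3 SD, set per campaign, cut at about 8.5% in these data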;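 note: 0% = DMSO-only wells as the low control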
* hit, by the source's call; x = no result shown.

SMILES | proKLK7 act | FGF22 binding | rRNA inh HTS | ADAM10 inh | ADAM17 inh
COc1cccc(S(=O)(=O)Nc2ccc3c(c2)[C@H]2C[C@H](CC(=O)NCc4ccccc4F)O[C@@H](CO)[C@H]2O3)c1 | x | -1 | 2 | x | x
CC1CN(c2ncc(/C=N/NC(=O)c3ccccc3O)s2)CC(C)O1 (stereo unspecified) | 1 | 0 | -31* | -31 | -13
CN(C)C(=O)C[C@@H]1CC[C@H]2[C@@H](COC[C@@H](O)CN2CC2CCCCC2)O1 | x | 0 | 0 | x | x
Cc1cccn2c(=O)c3cc(C(=O)NC4CCCCC4)c(=N)n(CCN4CCOCC4)c3nc12 | 8 | 0 | -1 | -383 | -139
O=C(NCc1ccccc1Cl)c1ccccc1CCc1ccccc1 | 0 | 0 | -13 | 3 | 2
C[C@H]1CN([C@@H](C)CO)C(=O)CCCn2cc(nn2)CO[C@H]1CN(C)C(=O)Nc1ccc(-c2cccs2)cc1 | x | 0 | -3 | x | x
CNc1snc(C)c1C(=O)OC(C)C(=O)c1ccc(F)cc1 (stereo unspecified) | 0 | 0 | -24* | -3 | -1
CCOC(=O)c1sc(NC(=O)C2CCC2)cc1C | 0 | 43* | -16 | 2 | 4
CC1=CC(C)(C)N(C(=O)CN2C(=O)CCC2=O)c2ccccc21 | 0 | 43* | 2 | 8 | 1
CC(C)C(=O)Nc1ncc(Cc2cccc(Cl)c2)s1 | 0 | 0 | -28 | 2 | -2
Cc1ccc(C(=O)N/C(=C\c2cccs2)C(=O)NC2CCCCC2)cc1 | 0 | 0 | -25* | -5 | -2
Cc1ccc(NC(=O)COc2ccccc2C#N)cc1S(=O)(=O)N1CCCCCC1 | -1 | 0 | -25* | 11 | 4
CN(c1ccc(OCC(=O)OCC(=O)Nc2ccccc2)cc1)S(=O)(=O)c1cccs1 | -1 | 0 | -9 | 2 | -2
O=C(O)c1cc(-c2ccc3c(c2)OCCO3)n[nH]1 | 0 | 43* | 10 | 7 | -3
O=C(CCNC(=O)c1ccccc1Cl)Nc1nc2ccccc2[nH]1 | 0 | 0 | 6 | -4 | -1
COc1ccc(S(=O)(=O)Nc2ccc3c(c2)C(=O)N([C@H](C)CO)C[C@@H](C)[C@H](CN(C)C(=O)C2CCCCC2)OCCCC[C@@H](C)O3)cc1 | x | 1.5* | -5 | x | x
Cn1c(N)c(C(=O)COC(=O)c2ccc(Cl)c(S(=O)(=O)N3CCCC3)c2)c(=O)n(C)c1=O | -1 | 0 | -26* | 1 | -2
CCc1c(C)[nH]n(-c2nc(-c3ccccc3)cs2)c1=O | 0 | 0 | -51 | 10 | -3
CCCNC(=O)Nc1ccc2c(c1)C(=O)N(C)[C@H]1CC[C@@H](CC(=O)NCC3CCCCC3)O[C@H]1CO2 | x | 0 | -6 | x | x
C[C@@H]1CN([C@@H](C)CO)C(=O)CCCn2nncc2CO[C@H]1CN(C)C(=O)NC1CCCC1 | x | x | 2 | x | x
COCCCNC(=O)CN(CCc1ccccc1)S(=O)(=O)c1ccc(C)cc1 | 0 | 44* | -1 | 4 | 0
CCOC(=O)CCC(=O)c1c(C)oc2ccc(OC)cc12 | -1 | x | x | 0 | 9.9*
CN1CCN(c2ccc(NC(=O)c3sc4ccccc4c3Cl)cc2)CC1 | -4 | 0 | -25* | -28 | -16
Cn1cc(CCCC(=O)NCc2ccc(F)cc2)c2ccccc21 | 0 | 0 | -37* | -6 | -5
CCn1nc(NC(C)=O)c2cc3cccc(C)c3nc21 | 2 | 0 | 1 | -23 | -7
SMILES | proKLK7 act | FGF22 binding | rRNA inh HTS | ADAM10 inh | ADAM17 inh
C/C=C/c1ccc([C@H]2[C@H](CO)N(S(=O)(=O)Cc3ccccc3)C23CN(C(=O)C2CCOCC2)C3)cc1 | x | x | 1 | x | x
COc1ccc(N2CCN(C(=O)c3ccc(C)cc3)CC2)c([N+](=O)[O-])c1 | 0 | x | x | -11 | -3
O=C(OCc1cn([C@H]2C[C@H](c3ccc(Cl)cc3)N(Cc3cccs3)C[C@@H]2O)nn1)c1ccccc1 | 0 | x | -5.0* | -3 | 1
CCO[C@@H]1OC(C(=O)Nc2ccccc2)=C[C@H](c2ccc(C(F)(F)F)cc2)[C@H]1CCCO | 0 | 0 | 6 | 18 | 6
COC(=O)c1ccccc1N=Nc1c(C)n[nH]c1C | 0 | 0 | -7 | 0 | 0
N#C/C(=C(/O)COC(=O)c1cccnc1Cl)c1nc2ccccc2[nH]1 | 0 | 44* | 15 | -10 | -4
COc1cccc(C#Cc2ccc([C@@H]3[C@H]4CN(C(=O)c5ccccc5)CC(=O)N4[C@H]3CO)cc2)c1 | x | -1 | 0 | x | x
CCCNC(=O)N(C)C[C@H]1Oc2ncc(C#CC3CC3)cc2C(=O)N([C@@H](C)CO)C[C@@H]1C | x | 0 | -3 | x | x
O=C(NCCCNC(=O)c1ccco1)c1ccc(Cl)cc1 | 0 | 0 | 1 | -5 | 0
O=C(c1ccccc1)c1ccc[nH]1 | 0 | 43* | 8 | 1 | -3
CCCNC(=O)N1CC2(CCN(C(=O)COC)CC2)c2c(n(C)c3cc(OC)ccc23)[C@H]1CO | x | x | -1 | x | x
COc1ccc(CC(=O)NCC2CCN(C(=O)C(=O)c3cc4ccccc4o3)CC2)cc1 | 0 | 0 | 3 | 4 | -1
C[C@@H]1CN([C@@H](C)CO)C(=O)c2cc(C#C[C@@H](C)O)cnc2O[C@H]1CN(C)C(=O)Nc1ccc(F)cc1 | x | 0 | 3 | x | x
CCOC(=O)Cc1cc(=O)[nH]n(-c2ccccc2)c1=O | 0 | 44* | 8 | -13 | 0
COc1cccc(Oc2ccc(N/C=C/C(=O)C(C)(C)C)cc2)c1 | 0 | 44* | -5 | 12 | 2
Cc1ccc2nc(SCC(=O)Nc3ccc(C(N)=O)cc3)[nH]c2c1 | 0 | 43* | -8 | -4 | -2
C[C@H](O)C#Cc1ccc2c(c1)O[C@H](CN(C)C(=O)C1CCCCC1)[C@H](C)CN([C@H](C)CO)S2(=O)=O | x | 0 | 5 | x | x
Cc1ccc(S(=O)(=O)N2CCCCC2)cc1C(=O)Nc1ccc(N2CCOCC2)cc1 | 0 | x | x | 7 | 7
Cc1cccc(Nc2nnc(SC/C(O)=C(\C#N)c3nc4ccccc4[nH]3)s2)c1C | -2 | x | x | -53 | -29
O=C(CN1C(=O)NC(c2ccccc2)(c2ccccc2)C1=O)NCc1cccs1 | 0 | 0 | -36* | -9 | 0
CC(C)(C)c1nc(SCC(=O)N2CC(=O)Nc3ccccc32)c2ccccc2n1 | -1 | 44* | 17 | -5 | 1
CC(C)(C)c1ccc(S(=O)(=O)NCc2ccccn2)cc1 | 1 | 0 | 2 | -2 | 0
